This note sets out measurements from PubChem BioAssay (NCI).

The nature of assay [1]: NCI Yeast Anticancer Drug Screen. Data for the rad50 strain (AID 155).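 Note: 0% = growth of vehicle-only cultures of the same strain.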 The conditions noted are these: S. cerevisiae rad50 strain growth inhibition, active compounds read high. Put shortly: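 Compounds were tested on a yeast strain with an engineered DNA damage repair alteration; the reported value is growth inhibition normalised to vehicle treatment.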
Assay [2] is described as follows: NCI Yeast Anticancer Drug Screen. Data for the mec2-1 strain (AID 157). The conditions noted are these: S. cerevisiae mec2-1 strain, active compounds read high. Put shortly: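 Using mec2-1 yeast: add compound, measure growth, express inhibition versus vehicle-treated cultures.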
Assay [3] can be described thus: NCI Yeast Anticancer Drug Screen. Data for the sgs1 mgt1 strain (AID 161).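 Note: 0% = growth of cultures given vehicle only.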 The conditions noted are these: S. cerevisiae sgs1 mgt1 strain, active compounds read high. The method, boiled down: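 This yeast growth screen uses a strain with defined DNA-repair lesions; compound-treated growth is compared with vehicle-treated growth.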
The nature of assay [4]: NCI Yeast Anticancer Drug Screen. Data for the cln2 rad14 strain (AID 165).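 Note: 0% = growth equal to vehicle treated cultures.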 The conditions noted are these: S. cerevisiae cln2 rad14 strain, active compounds read high. The method, boiled down: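 Yeast strain cln2 rad14, bearing defects in cell cycle control and DNA repair, serves as the test system; values reflect growth inhibition compared with vehicle.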
Assay [5] in a line: NCI Yeast Anticancer Drug Screen. Data for the bub3 strain (AID 167). The conditions noted are these: S. cerevisiae bub3 mutant strain, active compounds read high. Put shortly: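 Growth of a checkpoint-deficient yeast mutant is measured after compound exposure. Values represent inhibition relative to vehicle.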
Assay [6] can be described thus: NCI Yeast Anticancer Drug Screen. Data for the mlh1 rad18 strain (AID 175). The conditions noted are these: S. cerevisiae mlh1 rad18 strain growth inhibition, active compounds read high. The method, boiled down: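 Steps: expose repair-defective yeast to compound; measure growth; express inhibition against vehicle-treated controls.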
The mark [7] stands for this setting: at 5.0 µM (retest, dose inferred, filed as 0.5).
The mark [8] stands for this setting: at 50.0 µM (retest, dose inferred, filed as 5.0).

This is part of a sample that, as a whole, favours compounds with a hit. Of some 79,000 tested, about 15% had one in any assay. A number with no mark means an inactive call. Activity calls are given as the source filed them. Cut-off read from the data, not from the text of the source: active = growth inhibition above about 70%; inactive = the rest.

With `CC(=O)OC12CC(C(F)(F)F)(C(F)(F)F)OC1(OC(C)=O)CC(C(F)(F)F)(C(F)(F)F)O2` (configuration not stated), the growth inhibition in assay [1] (setting [7]) is 1%; in assay [1] (setting [8]), 15%; in assay [1] (at 50.0 µM), 49.5%; in assay [2] (setting [7]) it was -8%; in assay [2] (setting [8]), 48%; in assay [2] (at 50.0 µM), 29.8%. Further, the growth inhibition was 4% in assay [3] (setting [7]); 66% in assay [3] (setting [8]); 50.2% in assay [3] (at 50.0 µM); 18% in assay [4] (setting [7]); 56% in assay [4] (setting [8]); 71% (active) in assay [4] (at 50.0 µM). The growth inhibition in assay [5] (setting [7]) was 7%; in assay [5] (setting [8]) it was 28%; in assay [5] (at 50.0 µM) it was 67.1%; in assay [6] (setting [7]) it was -4%; in assay [6] (setting [8]) it was 66%; in assay [6] (at 50.0 µM) it was 86.3% (active).

In the case of `O=C(Nc1ccccc1)Oc1c(Cl)c(Cl)c(Cl)c(Cl)c1Cl`, the growth inhibition in assay [1] (setting [7]) was 19%; in assay [1] (setting [8]) it was 98% (active); in assay [1] (at 50.0 µM), 58.4%; in assay [2] (setting [7]), 13%; in assay [2] (setting [8]) it was 99% (active); in assay [2] (at 50.0 µM), 45.8%. The growth inhibition in assay [3] (setting [7]) is 26%; in assay [3] (setting [8]), 99% (active); in assay [3] (at 50.0 µM), 55.7%; in assay [4] (setting [7]) it was 3%; in assay [4] (setting [8]), 99% (active); in assay [4] (at 50.0 µM), -20.8%. For the same compound, the growth inhibition in assay [5] (setting [7]) is -2%; in assay [5] (setting [8]), 99% (active); in assay [5] (at 50.0 µM), 54.4%; in assay [6] (setting [7]), 6%; in assay [6] (setting [8]), 98% (active); in assay [6] (at 50.0 µM) it was 68.7%.

In the case of `Cc1cc(/C=C/c2cccc[n+]2C)c(C)n1-c1ccccc1`, the growth inhibition was 4% in assay [1] (setting [7]); 85% (active) in assay [1] (setting [8]); 96% (active) in assay [1] (at 50.0 µM); -1% in assay [2] (setting [7]); 93% (active) in assay [2] (setting [8]); 91.6% (active) in assay [2] (at 50.0 µM). Moreover, the growth inhibition is 1% in assay [3] (setting [7]); 90% (active) in assay [3] (setting [8]); 95.8% (active) in assay [3] (at 50.0 µM); -4% in assay [4] (setting [7]); 85% (active) in assay [4] (setting [8]); 90.8% (active) in assay [4] (at 50.0 µM). In addition, the growth inhibition was -8% in assay [5] (setting [7]); 85% (active) in assay [5] (setting [8]); 17.1% in assay [5] (at 50.0 µM); 6% in assay [6] (setting [7]); 94% (active) in assay [6] (setting [8]); 93.7% (active) in assay [6] (at 50.0 µM).

`N#CSCc1ccc(CSC#N)c(Cl)c1`: the growth inhibition is 10% in assay [1] (setting [7]); 93% (active) in assay [1] (setting [8]); 59.7% in assay [1] (at 50.0 µM); 0% in assay [2] (setting [7]); 91% (active) in assay [2] (setting [8]); 40.4% in assay [2] (at 50.0 µM). The growth inhibition in assay [3] (setting [7]) was 18%; in assay [3] (setting [8]), 91% (active); in assay [3] (at 50.0 µM) it was 41%; in assay [4] (setting [7]), 4%; in assay [4] (setting [8]) it was 88% (active); in assay [4] (at 50.0 µM), 60.8%. Moreover, the growth inhibition in assay [5] (setting [7]) is 11%; in assay [5] (setting [8]), 98% (active); in assay [5] (at 50.0 µM) it was 39.1%; in assay [6] (setting [7]) it was 4%; in assay [6] (setting [8]) it was 96% (active); in assay [6] (at 50.0 µM), 93.3% (active).

In the case of `Cc1cc2cc3c(c(C(=O)O)c2o1)C(=O)c1ccc2ccccc2c1C3`, the growth inhibition in assay [1] (setting [7]) was 15%; in assay [1] (setting [8]) it was 99% (active); in assay [1] (at 50.0 µM), 98.2% (active); in assay [2] (setting [7]), 24%; in assay [2] (setting [8]), 99% (active); in assay [2] (at 50.0 µM), 99.5% (active). The growth inhibition in assay [3] (setting [7]) is 19%; in assay [3] (setting [8]), 99% (active); in assay [3] (at 50.0 µM), 99.5% (active); in assay [4] (setting [7]), 14%; in assay [4] (setting [8]) it was 99% (active); in assay [4] (at 50.0 µM), 99.2% (active). Moreover, the growth inhibition in assay [5] (setting [7]) is 14%; in assay [5] (setting [8]) it was 99% (active); in assay [5] (at 50.0 µM), 99.6% (active); in assay [6] (setting [7]), 20%; in assay [6] (setting [8]), 99% (active); in assay [6] (at 50.0 µM), 99.4% (active).

Consider `Cc1cccc2c1C1OC(=O)C3CCC=C2C31` (configuration not stated), for which the growth inhibition in assay [1] (setting [7]) was -146%; in assay [1] (setting [8]), -134%; in assay [1] (at 50.0 µM) it was 30.4%; in assay [2] (setting [7]), -49%; in assay [2] (setting [8]), -55%; in assay [2] (at 50.0 µM) it was 53.9%. For the same compound, the growth inhibition in assay [3] (setting [7]) is -56%; in assay [3] (setting [8]), -58%; in assay [3] (at 50.0 µM) it was 12.8%; in assay [4] (setting [7]), -45%; in assay [4] (setting [8]), -39%; in assay [4] (at 50.0 µM), 64.9%. Further, the growth inhibition in assay [5] (setting [7]) was -41%; in assay [5] (setting [8]) it was -52%; in assay [5] (at 50.0 µM), 28.1%; in assay [6] (setting [7]), -107%; in assay [6] (setting [8]) it was -101%; in assay [6] (at 50.0 µM), 41.8%.

For `COC(=O)c1nc(=S)[nH]c(C(=O)OC)c1C(=O)c1ccc2ccccc2c1`, the growth inhibition is 26% in assay [1] (setting [7]); 96% (active) in assay [1] (setting [8]); 94.5% (active) in assay [1] (at 50.0 µM); 9% in assay [2] (setting [7]); 97% (active) in assay [2] (setting [8]); 71.5% (active) in assay [2] (at 50.0 µM). The growth inhibition in assay [3] (setting [7]) is 0%; in assay [3] (setting [8]), 97% (active); in assay [3] (at 50.0 µM) it was 93.3% (active); in assay [4] (setting [7]) it was 8%; in assay [4] (setting [8]) it was 96% (active); in assay [4] (at 50.0 µM) it was 25.8%. In addition, the growth inhibition is 13% in assay [5] (setting [7]); 98% (active) in assay [5] (setting [8]); 71.1% (active) in assay [5] (at 50.0 µM); 16% in assay [6] (setting [7]); 98% (active) in assay [6] (setting [8]); 94.5% (active) in assay [6] (at 50.0 µM).

Turning to `CC(C)(c1ccccc1)c1ccc2[nH]c(C(C)(C)c3ccccc3)c(CC(=O)O)c2c1`, the growth inhibition in assay [1] (setting [7]) was 2%; in assay [1] (setting [8]), 93% (active); in assay [1] (at 50.0 µM), 93.7% (active); in assay [2] (setting [7]), 10%; in assay [2] (setting [8]), 80% (active); in assay [2] (at 50.0 µM) it was 69.5%. Further, the growth inhibition in assay [3] (setting [7]) is 10%; in assay [3] (setting [8]), 96% (active); in assay [3] (at 50.0 µM), 85.7% (active); in assay [4] (setting [7]) it was 0%; in assay [4] (setting [8]) it was 95% (active); in assay [4] (at 50.0 µM) it was 96% (active). The growth inhibition in assay [5] (setting [7]) is -3%; in assay [5] (setting [8]) it was 96% (active); in assay [5] (at 50.0 µM), 94.8% (active); in assay [6] (setting [7]), 17%; in assay [6] (setting [8]), 96% (active); in assay [6] (at 50.0 µM) it was 96% (active).

As for `O=C(NNS(=O)(=O)c1ccccc1)Nc1ccccc1`, the growth inhibition was -21% in assay [1] (setting [7]); -15% in assay [1] (setting [8]); -13.4% in assay [1] (at 50.0 µM); 17% in assay [2] (setting [7]); -11% in assay [2] (setting [8]); 5.85% in assay [2] (at 50.0 µM). Also, the growth inhibition is -3% in assay [3] (setting [7]); 6% in assay [3] (setting [8]); 7.45% in assay [3] (at 50.0 µM); -1% in assay [4] (setting [7]); 4% in assay [4] (setting [8]); 3.8% in assay [4] (at 50.0 µM). The growth inhibition in assay [5] (setting [7]) was 2%; in assay [5] (setting [8]) it was 1%; in assay [5] (at 50.0 µM), 7.2%; in assay [6] (setting [7]), 4%; in assay [6] (setting [8]), 15%; in assay [6] (at 50.0 µM), -5.3%.
